For 13 compounds, growth results are on record in PubChem BioAssay (NCI).

What all share (assay): NCI-60 one-dose screen, 48 h (100 = growth as untreated, 0 = no growth, -100 = all killed)
The test system of assay [1] is DU-145 prostate. To be noted: 10 µM unless noted.
In assay [2] the test system is K-562 leukemia. To be noted: 10 µM unless noted.
Assay [3] has as its system MALME-3M melanoma. The note with it: 10 µM unless noted.
Assay [4] deals with MDA-MB-231 breast. To be noted: 10 µM unless noted.
Assay [5] concerns RXF 393 renal. To be noted: 10 µM unless noted.
Assay [6] deals with SF-268 CNS. The note with it: 10 µM unless noted.
In assay [7] the test system is SF-295 CNS. The note with it: 10 µM unless noted.
Assay [8] has as its system SF-539 CNS. To be noted: 10 µM unless noted.
Assay [9] concerns UACC-257 melanoma. To be noted: 10 µM.
Assay [10] concerns M14 melanoma. To be noted: 10 µM unless noted.

Compounds without any hit were thinned out: in the full panel of roughly 83,000, 20% have a hit.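 The endpoint reported here, percent growth, reads 100 for growth as untreated, 0 for no net growth and -100 for all cells dead.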 Values without a mark were called inactive. Activity calls are given as the source filed them. How the source made its calls: active means growth percent below 10; inactive means the rest.

`COc1ccc(-c2nnc(SCc3ccc(O)c4ncccc34)n2-c2ccccc2)cc1`: the growth in assay [1] was 24.8%; in [2], 13.3%; in [3], 10.6%; in assay [4], 30.9%; in assay [5] it was 7.27% (active); in [6], 18.1%. The growth was -1.96% (active) in assay [7], 4.55% (active) in assay [8], 13.6% in [9] and -13.5% (active) in assay [10].
With `O=[N+]([O-])c1ccc(-c2nnc(SCc3ccc(O)c4ncccc34)n2-c2ccccc2)cc1`, the growth in [1] is 29%; in assay [2], 21.2%; in [3], 19.6%; in assay [4], 24.8%; in assay [5], 16.3%; in [6], 23.6%. Also, the growth was 5.71% (active) in assay [7], 11.7% in [8], 42.5% in assay [9] and 24.2% in assay [10].
Take `CC(C)N=C(N/C(N)=N/c1nc2ccccc2s1)NC(C)C`: the growth in assay [1] was 85.6%; in [2] it was 23.1%; in assay [3] it was 75.4%; in [4], 56.3%; in assay [5], 51.9%; in [6] it was 81.3%. Further, the growth in assay [7] is 43.8%; in assay [8], 52.3%; in assay [9], 87.9%; in assay [10], 58%.
With `Nc1nc(-c2cccc([N+](=O)[O-])c2)c(N=Nc2ccccc2Cl)s1`, the growth in assay [1] was 52.6%; in [2], 52.5%; in assay [3], 111%; in assay [4], 54.1%; in [5], -13.6% (active); in assay [6] it was 68.4%. The growth in [7] was 70.8%; in assay [8], 17.8%; in [9], 104%; in assay [10], 77.7%.
Take `COc1ccc2c(c1)c(-c1nnc(N)nc1-c1cn(C)c3ccccc13)cn2C`: the growth in [1] was 104%; in assay [2] it was 83.5%; in [3] it was 85.6%; in assay [4], 91.1%; in assay [5], 93.2%; in assay [6] it was 101%. Further, the growth was 99.5% in assay [7], 91.8% in [8], 93.8% in [9] and 85.7% in assay [10].
Turning to `COc1ccc(OC)c(NC2=C(Cl)C(=O)C(C)=C(C)C2=O)c1`, the growth in [1] was 104%; in [2], 55.8%; in assay [3], 98.7%; in [4] it was 76.6%; in assay [5] it was 107%; in [6], 93.9%. Moreover, the growth in assay [7] is 100%; in assay [8], 99%; in assay [9], 86.8%; in [10], 97.8%.
Take `CCCC(=O)NC(c1cccnc1)c1ccc2c(C)ccnc2c1O` (stereo not given): the growth in assay [1] was 30.1%; in assay [2], 21.4%; in assay [3], 21.2%; in assay [4] it was 32.9%; in assay [5] it was 20.4%; in assay [6] it was 21.9%. Further, the growth in assay [7] is 17.8%; in assay [8], 14.6%; in [9] it was 5.9% (active); in assay [10], 9.45% (active).
Consider `c1ccc(-c2c(-c3ccccc3)[n+](Cc3ccc4ccccc4c3)c(-c3ccccc3)n2Cc2ccc3ccccc3c2)cc1`, for which the growth in [1] is -92.6% (active); in assay [2], -30.9% (active); in [3] it was -82.5% (active); in assay [4], -85.6% (active); in assay [5], -91.9% (active); in assay [6], -73.5% (active). In addition, the growth in assay [7] was -91.3% (active); in assay [8], -90% (active); in [9], -56.6% (active); in assay [10] it was -72% (active).
With `N#C/C(=C\c1ccc(Cl)cc1Cl)C(N)=O`, the growth in [1] was 114%; in assay [2] it was 80.3%; in [3] it was 105%; in assay [4] it was 100%; in assay [5], 102%; in assay [6], 101%. Also, the growth in assay [7] is 107%; in assay [8] it was 104%; in assay [9], 109%; in [10], 99.4%.
Turning to `CCOC(=O)c1c(Nc2ccccc2)nn2c(-c3ccc(Br)cc3)ccnc12`, the growth in assay [1] was 77.8%; in [2], 78.9%; in assay [3], 75%; in [4] it was 70.4%; in assay [5] it was -12.3% (active); in assay [6], 68.7%. Further, the growth in assay [7] is 77.2%; in assay [8], 63.8%; in [9], 103%; in assay [10] it was 88.6%.
With `C#C[C@]1(O)CC[C@H]2[C@@H]3CC=C4c5sc(C6CCOCC6)nc5CC[C@]4(C)[C@H]3CC[C@@]21C`, the growth in assay [1] was 97.9%; in [2], 13.2%; in assay [3] it was 88.8%; in assay [4], 73.9%; in assay [5], 4.95% (active); in assay [6] it was 91.2%. In addition, the growth in assay [7] is 37.8%; in assay [8], 56.5%; in [9] it was 78.3%; in assay [10], 59.8%.
Consider `O=C1[C@H]2Cc3c([nH]c4ccccc34)[C@@H](c3ccc(Cl)cc3)N2C(=O)CN1C1CCN(Cc2c(Cl)cccc2Cl)CC1`, for which the growth in assay [1] was 90.4%; in assay [2] it was 81.6%; in assay [3], 65.8%; in assay [4], 53%; in [5] it was 109%; in [6], 85.6%. In addition, the growth in assay [7] was 73%; in assay [8] it was 77.7%; in [9], 102%; in assay [10] it was 84.5%.
On to `CN1CCN(c2ccc3c(C(N)=O)c(NC(=O)c4ccc(C(C)(C)C)cc4)sc3c2)CC1`, for which the growth was 87.4% in assay [1]; 21.2% in assay [2]; 81.6% in [3]; 90.6% in assay [4]; 81.8% in assay [5]; 97.6% in assay [6]. The growth in [7] was 79.8%; in assay [8], 63.6%; in assay [9] it was 92.7%; in [10], 90%.
